Source: PubChem BioAssay (NCATS)
Values joined by “and” are separate entries in the source; they are usually repeats but may differ in a detail not shown here. Equal values may be shown once. Inconclusive results are not listed. Active and inactive are the calls of the source. The call rests on the fitted dose curve; in most records, active means well fitted inhibition curve with a large enough effect; inconclusive means small, poorly fitted or top-dose-only effect; inactive means flat fitted curve, though single readings scatter.

Experiments:
[1] = tested on: CRL-7250; test: Cytotoxic Profiling of Annotated Libraries Using Quantitative High-Throughput Screening (AID 1296008); conditions: Five cell lines viability, CellTiter-Glo ATP luminescence, 48-72 h; max response: hits give low values
Outline: (§1)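 Cytotoxicity was measured as CellTiter-Glo ATP luminescence, read after 10 min at room temperature. Compound treatment of the cells lasted 48 or 72 hr at 37 degrees Celsius in a qHTS format.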

[2] = tested on: HEK293; test: as above; conditions: Five cell lines viability, CellTiter-Glo ATP luminescence, 48-72 h; max response: hits give low values
Outline: as §1

[3] = tested on: HaCat; test: as above; conditions: Five cell lines viability, CellTiter-Glo ATP luminescence, 48-72 h; max response: hits give low values
Outline: as §1

[4] = tested on: KB-3-1; test: as above; conditions: Five cell lines viability, CellTiter-Glo ATP luminescence, 48-72 h; max response: hits give low values
Outline: as §1

[5] = tested on: NIH3T3; test: as above; conditions: Five cell lines viability, CellTiter-Glo ATP luminescence, 48-72 h; max response: hits give low values
Outline: as §1

[6] = tested on: MCC-13; test: qHTS assay to identify novel small-molecules to repurpose for Merkel cell carcinoma treatment (AID 1296009); conditions: MCC and control cell lines, CellTiter-Glo viability, 72 h; series mostly up to 46 µM
Outline: (§2)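 72 hr, 37 degree celsius; NPC 8-pt / MIPE 11-pt dose response; compound pinned in DMSO; CellTiter-Glo, 10 min RT, luminescence; normalized to no-cell and DMSO controls.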

[7] = tested on: MCC-26; test: as above; conditions: MCC and control cell lines, CellTiter-Glo viability, 72 h; series mostly up to 46 µM
Outline: as §2

[8] = tested on: MKL-1; test: as above; conditions: MCC and control cell lines, CellTiter-Glo viability, 72 h; series mostly up to 46 µM
Outline: as §2

[9] = tested on: MKL-2; test: as above; conditions: MCC and control cell lines, CellTiter-Glo viability, 72 h; series mostly up to 46 µM
Outline: as §2

[10] = tested on: HACAT; test: as above; conditions: MCC and control cell lines, CellTiter-Glo viability, 72 h; series mostly up to 44.8 µM
Outline: as §2
Further: nearly all actives have a fitted effect of over 60% in size.
On the % scale 0 is the no-effect control and ±100 the full control effect; potency means the concentration at half of the fitted maximal effect.

CC(=O)OCCN1C(=O)c2c(C)nc3ccc(S(=O)(=O)N4CCOCC4)cc3c2C1=O
inactive: max response [1] -12.8% | max response [2] -2.2% | max response [3] 1.24% | outcome [4] | max response [5] 2.81% | Potency [6] | Potency [7] | Potency [8] | Potency [9]

NC(=O)Nc1cc(-c2cccc(F)c2)sc1C(=O)N[C@H]1CCCNC1
active: Potency [1] 4.69 µM and 2.06 µM | Potency [2] 148 nM and 231 nM | Potency [3] 8.33 µM and 1.3 µM | Potency [4] 2.09 µM and 1.03 µM | Potency [5] 418 nM and 291 nM | Potency [6] 14.8 µM | Potency [7] 11.8 µM | Potency [8] 3.32 µM

COC(=O)Nc1ccc(-c2nc(N3CCOCC3)c3cnn(C4CCN(Cc5cccnc5)CC4)c3n2)cc1
active: Potency [1] 118 nM and 1.3 µM | Potency [2] 66.2 nM and 1.46 µM | Potency [3] 13.2 µM | Potency [4] 132 nM and 1.64 µM | Potency [5] 83.3 nM and 920 nM | Potency [6] 14.8 µM | Potency [7] 8.33 µM

CC(=O)c1c(C)c2cnc(Nc3ccc(N4CCNCC4)cn3)nc2n(C2CCCC2)c1=O
inactive: max response [1] -3.02% | max response [2] -2.77% | max response [3] 1.14% | max response [4] -7.2% | max response [5] 3.53% | Potency [6]

Cc1ccc(-c2ncn(-c3ccc(Nc4nccc(-c5cccc(N6CCOCC6)c5)n4)cc3)n2)cn1
active: Potency [1] 0.118 µM | Potency [2] 0.332 µM | Potency [3] 0.418 µM | Potency [4] 0.209 µM | Potency [6] 0.526 µM | Potency [7] 0.264 µM | Potency [8] 0.235 µM | Potency [9] 0.0526 µM

Cc1ccc(C(N)=O)cc1Nc1nccc(-c2cn(C(C)C)c3cnccc23)n1
active: Potency [1] 11.6 µM | Potency [2] 6.51 µM | Potency [3] 23.5 µM | Potency [4] 5.8 µM | Potency [5] 10.5 µM | Potency [9] 20.9 µM

Cc1cc(N2CCOCC2)cc2[nH]c(-c3c(NC[C@@H](O)c4cccc(Cl)c4)cc[nH]c3=O)nc12
active: Potency [1] 11.8 µM | Potency [2] 2.96 µM and 7.31 µM | Potency [3] 4.18 µM and 5.8 µM | Potency [4] 14.8 µM | Potency [5] 7.43 µM and 13 µM
inactive: Potency [9]

O=C(Cc1ccc(-c2ccc(OCCN3CCOCC3)cc2)cn1)NCc1ccccc1
active: Potency [1] 23.5 nM and 1.3 µM | Potency [2] 14.8 nM and 184 nM | Potency [4] 26.4 nM and 731 nM | Potency [6] 0.0469 µM | Potency [7] 0.0935 µM
inactive: outcome [3] | Potency [10]

NC1(Cc2ccc(Cl)cc2)CCN(c2ncnc3[nH]ccc23)CC1
active: Potency [1] 13.2 µM | Potency [2] 1.66 µM and 6.51 µM
inactive: max response [3] -10.8% | max response [4] -6.56% | max response [5] 0.262% | Potency [6] | Potency [7] | Potency [9]

CC(C)c1ccc(Cn2ccc3c4c(N)nc(NC5CC5)nc4ccc32)cc1
active: Potency [1] 3.32 µM | Potency [2] 1.18 µM | Potency [3] 37.2 µM | Potency [4] 1.32 µM | Potency [5] 4.69 µM | Potency [6] 1.05 µM | Potency [8] 14.8 µM | Potency [9] 4.18 µM

Cc1ccc(S(=O)(=O)Nc2cc(Cl)ccc2C(=O)Nc2nc(-c3ccccc3)cs2)cc1
active: Potency [2] 11.8 µM
inactive: max response [1] 3.55% | outcome [3] | max response [4] -7.08% | Potency [10] | Potency [6] | Potency [8] | Potency [9]

C[C@@H]1CN(CC(=O)Nc2ccc3c(c2)Cc2cccc(-c4cc(=O)cc(N5CCOCC5)o4)c2S3)C[C@H](C)O1
active: Potency [2] 18.7 µM
inactive: max response [1] -2.3% | outcome [3] | max response [4] -19.5% | Potency [10] | Potency [6] | Potency [7] | Potency [8]

COc1cc2nccc(Oc3ccc(NC(=O)C4(C(=O)Nc5ccc(F)cc5)CC4)cc3)c2cc1OC
active: Potency [1] 1.48 µM and 13 µM | Potency [2] 14.8 µM and 16.4 µM | Potency [3] 16.6 µM and 25.9 µM | Potency [4] 23.5 µM | Potency [5] 332 nM and 1.64 µM | Potency [8] 2.96 µM

Cc1nc(Nc2n[nH]c3c2CN(C(=O)N[C@H](CN(C)C)c2ccccc2)C3(C)C)c2sccc2n1
active: Potency [1] 1.18 µM and 130 nM | Potency [2] 20.9 nM and 10.3 nM | Potency [3] 7.43 µM | Potency [4] 2.35 µM and 2.06 µM | Potency [5] 1.16 µM | Potency [7] 14.8 µM | Potency [8] 1.48 µM | Potency [9] 2.64 µM

CC(C)(C)OC(=O)Nc1ccc(-c2cc(C(=O)NCCCCCCC(=O)NO)no2)cc1
active: Potency [1] 16.6 µM | Potency [2] 7.43 µM | Potency [3] 20.9 µM | Potency [4] 8.33 µM | Potency [5] 14.8 µM | Potency [6] 11.8 µM | Potency [7] 18.7 µM | Potency [9] 2.96 µM

Cc1c(CN2CCN(S(C)(=O)=O)CC2)sc2c(N3CCOCC3)nc(-c3cnc(N)nc3)nc12
active: Potency [1] 166 nM and 259 nM | Potency [2] 59 nM and 326 nM | Potency [3] 0.0418 µM | Potency [4] 0.0833 µM | Potency [5] 148 nM and 517 nM | Potency [9] 0.118 µM

COc1ccc(F)c(F)c1C(=O)c1cnc(NC2CCN(S(C)(=O)=O)CC2)nc1N
active: Potency [1] 2.35 µM and 3.66 µM | Potency [2] 1.05 µM | Potency [3] 10.5 µM and 5.17 µM | Potency [4] 3.32 µM and 4.11 µM | Potency [5] 2.09 µM and 3.26 µM | Potency [9] 11.8 µM

CC[C@@]1(O)C(=O)OCc2c1cc1n(c2=O)Cc2cc3cc(O)ccc3nc2-1
active: Potency [1] 1.3 µM and 1.48 µM | Potency [2] 73.1 nM and 148 nM | Potency [3] 116 nM and 743 nM | Potency [4] 517 nM and 1.05 µM | Potency [5] 1.46 µM and 662 nM | Potency [6] 0.118 µM | Potency [8] 0.0372 µM | Potency [9] 0.264 µM

CC[C@@H]1C(=O)N(C)c2cnc(Nc3ccc(C(=O)NC4CCN(C)CC4)cc3OC)nc2N1C1CCCC1
active: Potency [1] 2.64 µM | Potency [2] 0.0166 µM | Potency [3] 0.0332 µM | Potency [4] 0.0083 µM | Potency [5] 1.87 µM | Potency [6] 0.662 µM | Potency [8] 0.0235 µM | Potency [9] 3.32 µM

COc1ccc(C=Cc2cc(OC)c(OC)c(OC)c2)cc1O
active: Potency [4] 0.001 µM
inactive: max response [1] -82.4% | max response [2] -79.1% | max response [3] -0.114% | max response [5] -49.1% | Potency [6] | Potency [9]

COCCOc1ccc2c(c1)ncn2-c1ccc2cccc(N3CCC(N)CC3)c2n1
active: Potency [1] 4.69 µM and 8.2 µM | Potency [2] 11.8 µM | Potency [3] 18.7 µM and 16.4 µM | Potency [4] 16.6 µM and 11.6 µM | Potency [5] 1.48 µM | Potency [8] 20.9 µM

CN(C)CC=CC(=O)Nc1cc2c(Nc3ccc(F)c(Cl)c3)ncnc2cc1O[C@H]1CCOC1
inactive: max response [3] -151%
active: Potency [1] 3.32 µM | Potency [2] 1.32 µM | Potency [4] 4.18 µM | Potency [5] 3.72 µM | Potency [8] 14.8 µM | Potency [9] 5.26 µM
